Laboratory results reported in PubChem BioAssay (NCI).
“And” between values parts separate entries of the source, which are not always exact repeats. Equal entries are not always repeated. About 83,000 compounds went through this panel and 20% of them were active in at least one assay; those are over-represented in the sample as a whole.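 Cell lines were cultured in 96-well plates, exposed to a single compound concentration, and assessed for percent growth 48 hours later.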 Unmarked numbers belong to inactive results. The source made the active and inactive calls. How the source made its calls: active means growth percent below 10; inactive means the rest.

Tested on: MDA-MB-468 breast
Test: NCI-60 one-dose screen, 48 h (100 = growth as untreated, 0 = no growth, -100 = all killed)
Details: 10 µM unless noted

| SMILES | growth |
| --- | --- |
| CC[C@@H](C(=O)[C@H](C)[C@H](O)[C@@H](C)[C@H]1O[C@H]([C@@H](CC)C(=O)N(CC)CC)CC[C@H]1C)C1O[C@]2(C=C[C@@H](O)[C@]3(CC[C@@](C)([C@H]4CC[C@](O)(CC)[C@H](C)O4)O3)O2)[C@H](C)C[C@@H]1C (stereo partly specified) | -18.3% (active) |
| Cc1ccc([C@H]2c3[nH]c4ccccc4c3C[C@H]3C(=O)N(CCCCCCC(=O)NO)CC(=O)N23)s1 | 37.3% |
| NCCNc1nc(-c2ccccc2)nc2nc(-c3ccccc3)oc12 | 18.9% |
| O=[N+]([O-])c1ccc(-c2cc3c(Nc4ccc(Sc5nc6ccccc6s5)c(Cl)c4)ncnc3s2)cc1 | 26.1% |
| C=CN(C(=O)N1CCN(c2cc3c(cc2F)c(=O)c(C(=O)O)cn3C2CC2)CC1)c1nc(-c2ccc(Cl)cc2)cs1 | 76.3% |
| O=C1CCNC1 | 107% |
| COc1cc(/C=N/Nc2ncc(-c3cc4cc5c(cc4o3)OCO5)s2)cc(OC)c1OC | 25.2% |
| COc1ccc(-c2cc(-c3ccccc3)nc(SCCCC(=O)NO)n2)cc1OC | -2.2% (active) |
| N#Cc1ccc(-c2csc(Nc3ccc4nc5n(c(=O)c4c3)CCC5)n2)cc1 | 105% |
| COCc1nc(NS(=O)(=O)c2ccc(N)cc2)nc(C)c1Br | 99.1% |
| CC[N+](CC)=c1ccc2nc3c(cc(N)c4ccccc43)oc-2c1 | -5.04% (active) |
| COC(=O)N1CCN(CCNCc2ccc(NC(=O)c3ccc(C)c(C#Cc4cnc5cccnn45)c3)cc2C(F)(F)F)CC1 | -8.93% (active) |
| COc1ccc(C(=O)Cn2c(C(=O)c3ccc(OC)cc3)nc3ccccc32)cc1 | 17% |
| COc1ccc(C2=NN(C=O)C(c3cccc(Nc4ccnc5cc(Cl)ccc45)c3)C2)cc1 (stereo unspecified) | -3.92% (active) |
| CCOC(=O)c1ccc2c(c1)[n+](=O)c(C(C)=O)c(C(F)(F)F)n2[O-] | -37% (active) |
| Cc1nn(-c2ccccc2)c(Oc2ccccn2)c1-c1nc2ccccc2s1 | 80% |
| O=[N+]([O-])c1ccc(/C=N\NC(=S)Nc2ccc(F)cc2)cc1 | 104% and 101% |
| CC(C)CCN(CCC(C)C)CC(=O)Nc1ccc(S(=O)(=O)c2ccc(NC(=O)CN(CCC(C)C)CCC(C)C)cc2)cc1 | 46.5% |

| SMILES | growth |
| --- | --- |
| Cc1nc(-c2cc3ccccc3oc2=O)ccc1C(=O)/C=C/c1ccccn1 | 60.5% |
| COc1cc(OC)c(/C=C/S(=O)(=O)Cc2ccc(OC)c(NC(=O)CCC(=O)NO)c2)c(OC)c1 | 40.4% |
| O=c1c2ccccc2[nH]n1Cc1ccc2c(c1)OCO2 | 94.5% |
| CC(C)c1ccc(C(=O)Nc2nc3ccc(O)cc3s2)cc1 | 2.85% (active) |
| CCOC(=O)[C@@H]1CCCN(S(=O)(=O)c2ccc(S(=O)(=O)N(CC)CC)c(F)c2)C1 | 36% |
| CCn1c(Sc2nnc(Nc3ccccc3)s2)nc2c1c(=O)n(C)c(=O)n2C | 91.8% |
| CC/C(=C(\CC)c1ccc(OCCN(CC)CC)cc1)c1ccc(OCCN(CC)CC)cc1 | 0.372% (active) |
| N#Cc1c(-c2ccc(Cl)cc2)nc(SCc2ccc([N+](=O)[O-])cc2)nc1N1CCNCC1 | -44.2% (active) |
| Cc1cc(C)c(S(=O)(=O)Oc2ccccc2[N+](=O)[O-])c(C)c1 | -0.215% (active) |
| c1ccc(Nc2nnc(-c3cc(-c4cccnc4)n(-c4ccccc4)n3)s2)cc1 | 104% |
| COc1cccc(-c2nc3sccn3c2-c2ccnc(NCCCNS(=O)(=O)c3ccc(F)cc3)c2)c1 | 13.3% |
| CS(=O)(=O)c1nccc(-c2c(-c3cccc(OCCc4ccccc4)c3)nc3sccn23)n1 | 20.2% |
| C=CC(=O)N1CC2(CCC(n3nc(-c4ccc(Oc5ccccc5)cc4)c4c(N)ncnc43)CC2)C1 | -58.1% (active) |
| CCCNC(=O)Oc1ccc(/C(=C(/CC)Cc2ccccc2)c2ccc(OCCN(CC)CC)cc2)cc1 | 68.6% |
| COc1ccc(CC(C#N)c2cc3ccccc3[nH]2)cc1 (stereo unspecified) | 89.6% |
| COc1ccc(C2CC(c3cc(OC)c(OC)c(OC)c3)=NN2)cc1 (stereo unspecified) | 66.6% |
| NC1=NC(c2cccc(Br)c2)c2sc3ccc(Cl)cc3c2N1 (stereo unspecified) | 87.4% |
| CC(C)Sc1nc(Nc2ccc(S(N)(=O)=O)cc2)c(C#N)c(-c2ccc(F)cc2)n1 | 92.7% |
